These results are taken from PubChem BioAssay (NCATS).

Records with an inconclusive call do not appear. Active and inactive are the calls of the source. Unless noted, calls follow the shape of the dose curve; as a rule, active = well fitted curve in the direction sought with a large enough effect; inconclusive = small, poorly fitted or top-dose-only effect, or another doubt; inactive = no such curve, though single readings can be large; an effect the other way counts as inactive or inconclusive.

Assay [1] can be described thus: Validation of Assay for Modulators of Lamin A Splicing (AID 1459; active = well fitted curve in the direction sought with a large enough effect in the signal ratio; the % refers to the signal ratio;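 also: cells exposed to compound for two days before reading; 0% is about no effect; ratio rise marks activators and ratio drop marks inhibitors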). The method, boiled down: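 Splicing correction is reported by an EGFP-containing lamin A minigene in stably transfected S3 HeLa cells, while DsRed2 controls for viability and nonspecific signal. Cells are exposed to compounds for 48 hrs before the GFP over RFP ratio is taken.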
Assay [2] in a line: qHTS Assay for Lipid Storage Modulators (AID 1519; calls by dose curve; as to activity change, negative = inhibition: % is scaled to controls: 0 for no effect and ±100 for the full control effect). Particulars: Drosophila S3 cells, BODIPY lipid droplet/cell ratio, laser cytometry, cells loaded with oleic acid; for activity change, negative = inhibition: at 57.5 µM (top of the series). Summed up: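 Cells seeded at 5,000 per well were treated with compounds over a concentration series and loaded with oleic acid (400 uM, as added). Lipid droplet fluorescence (488 nm excitation, 500-530 nm channel) was read by laser-scanning cytometry and normalized to 20 uM Triacsin C.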
A general note: In qHTS, concentration-response curves come from the screen itself.

Assay [3] concerns the target DNA repair nuclease/redox regulator APEX1 (Homo sapiens) (UniProt P27695). In words: qHTS Validation Assay for Inhibitors of the Human Apurinic/apyrimidinic Endonuclease 1 (APE1) (AID 1705; also: potency is read from the fitted curve at half-maximal effect;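 as to activity change, negative = inhibition: TAMRA fluorescence gain over two minutes as APE1 cuts a quenched THF abasic duplex; % is scaled to controls: 0 for no effect and ±100 for the full control effect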). The method, boiled down:
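Endonuclease activity of human APE1 is followed as dequenching when the enzyme incises a tetrahydrofuran abasic site in a short duplex labelled 5'-TAMRA/3'-BHQ-2 (50 nM final), after 15 min enzyme–compound preincubation at room temperature.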

Assay [4] is described as follows: Counterscreen for APE1 Inhibitors: Fluorescent Dye Displacement Validation Assay (AID 1707). Also: potency is read from the fitted curve at half-maximal effect.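 As to activity change, negative = inhibition: plate controls were ThO with dsDNA and no compound for no effect and ThO without dsDNA for full effect.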 Summed up: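 Compounds are scored by their ability to displace Thiazole Orange (250 nM) from a 50 nM TAMRA-tagged duplex bearing a tetrahydrofuran abasic site. Buffer is 50 mM Tris-HCl pH7.5, 50mM NaCl, 2 mM MgCl2, 0.01% Tween-20.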
(The purpose of a counterscreen is to sort out artefacts and off-target activity.)

In assay [5] the target is ATP-dependent DNA helicase Q1 (Homo sapiens) (UniProt P46063). Kind of assay: qHTS Validation Assay for Inhibitors of RecQ-Like Dna Helicase 1 (RECQ1) (AID 2353). Also: potency is read from the fitted curve at half-maximal effect.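 As to activity change, negative = inhibition: plate controls were DMSO vehicle for no effect and enzyme-free control for full effect.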 The method, boiled down: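 50 nM RECQ1T1 preincubated 15 min with compound in Tris pH 8.0 buffer with MgCl2, DTT, Tween-20 and 2.5 ug/ml poly(dI-dC); started with 200 nM TAMRA/BHQ-2 forked duplex and 2 mM ATP. Unwinding read as fluorescence (525/598 nm), two reads 2 h apart.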

Assay [6] is described as follows: Validation screen for small molecules that induce DNA re-replication in MCF 10A normal breast cells (AID 463097). Also: 0% is about no effect; nearly all actives have a fitted effect of over 60% in size. Summed up: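 DNA re-replication was detected as a rise in nuclei with elevated Hoechst fluorescence after a 48 hr compound exposure of MCF 10A cells at 37 C.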
A short description of assay [7]: Quantitative high throughput screen for delayed death inhibitors of the malarial parasite plastid, 96 hour incubation (AID 488745).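 Also: luciferase-expressing P. falciparum in erythrocytes at 2% hematocrit and 0.1% parasitemia; % is scaled to controls: 0 for no effect and ±100 for the full control effect; nearly all actives have a fitted effect of over 70% in size.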 The method, boiled down: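 Infected erythrocytes were added to compound in Albumax-supplemented RPMI 1640 at 0.1% parasitemia and 2% hematocrit (final), incubated 96 h at 37 C under 5% CO2, then luciferase reagent was added and luminescence measured.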

Assay [8] can be described thus: Quantitative high throughput screen for delayed death inhibitors of the malarial parasite plastid, 48 hour incubation (AID 488752). Also: % is scaled to controls: 0 for no effect and ±100 for the full control effect; nearly all actives have a fitted effect of over 65% in size. Summed up: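 Readout is firefly luciferase luminescence from a reporter integrated into the parasite genome, with lower signal taken as inhibited growth. Infected red cells (0.1% parasitemia, 2% hematocrit final) are cultured with compound for one 48 h cycle at 37 C.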

Assay [9] deals with Thyrotropin-releasing hormone receptor (Homo sapiens) (UniProt P34981). In words: qHTS for Small Molecule Agonists and Allosteric Enhancers of Human TRH Receptor: Validation Screen for Agonists (AID 493127;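 active = calcium activation more than 3 SD above the typical response in the agonist read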;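 also: intracellular calcium rise by fluo-8 fluorescence before TRH EC20 addition; 0% is about no effect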). The note with it: TRH receptor agonist cell assay; at 2 µM; stronger effect = higher value. Summed up:
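Cells 2000/well, 10% FCS, 18 h 33.5C/5% CO2 → fluo-8 Ca dye, RT 30 min–1.5 h → FDSS baseline 10 × 1 s → compound added → 230 cycles (1 s/cycle) agonist mode. TRH controls.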

The target of assay [10] is Galactokinase (Homo sapiens) (UniProt P51570). Kind of assay: qHTS Validation Assay for Inhibitors of Human Galactokinase (GALK) (AID 493189). Also: 0% is about no effect. Summed up: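 Compounds were pin-transferred into ATP buffer, then GALK-galactose mix was added (final 5 nM enzyme, 100 uM galactose, 35 uM ATP). After 1 h at room temperature, remaining ATP was measured luminescently.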
The nature of assay [11]: Validation screen for small molecules that induce DNA re-replication in SW480 colon adenocarcinoma cells (AID 504364). Also: 0% is about no effect. The method, boiled down:
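250 cells/well; compound pinned in; 48 hr, 37 C, 5% CO2; Hoechst added, 40 min; nuclear fluorescence imaged, 405 ex / 500-530 em; re-replication scored as increase in high-intensity nuclei.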

Assay [12] has as its target Glutathione peroxidase 1 (Homo sapiens) (UniProt P07203). Kind of assay: Primary qHTS Assay for Inhibitors of Recombinant Selenoprotein Glutathione Peroxidase 1 (GPX1) (AID 1845191). Also: % is scaled to controls: 0 for no effect and ±100 for the full control effect; nearly all actives have a fitted effect of over 65% in size. Summed up: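 GR-coupled assay: compounds preincubated 30 min at room temperature with GPX1, then reaction started with CHP; final 10 nM GPX1, 1 mM GSH, 0.5 mM CHP, 0.5 mM NADPH, 100 nM GR, 0.01% BSA, pH 7.5 Tris buffer. NADPH fluorescence (340/450 nm) read at 0 and 15 min.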

A short description of assay [13]: Primary qHTS for inhibitors of nuclear receptor binding SET domain protein 2 (NSD2) in an isogenic RCH-ACV NSD2 p.E1099K mutant (9B) (AID 1645876). Also: potency is read from the fitted curve at half-maximal effect; nearly all actives have a fitted effect of over 70% in size.
A short description of assay [14]: Primary qHTS for inhibitors of nuclear receptor binding SET domain protein 2 (NSD2) in an RCH-ACV wild type WT cells (2C) (AID 1645877). Also: potency is read from the fitted curve at half-maximal effect; nearly all actives have a fitted effect of over 70% in size.
Assay [15] in a line: qHTS drug screen for cell cycle checkpoint inhibitors in PARPi-resistant BRCA-mutant ovarian cancer cell lines. (AID 1963452; calls by dose curve). Particulars: PEO1/OlaR viability, CellTiter-Glo luminescence, 96 h, stronger effect = lower value. The method, boiled down: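 PEO1, PEO4 and PEO1/OlaR ovarian cancer cells, 600 per well, exposed 96 h at 37C to a dilution series. Viability read by CellTiter-Glo luminescence, normalized to DMSO and empty wells; activity summarized as Z-AUC.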

A short description of assay [16]: qHTS assay to identify inhibitors of the type 1 interferon - major histocompatibility complex class I in skeletal muscle: Counter screen cell viability and HiBit confirmation (AID 1347412). Also: % is scaled to controls: 0 for no effect and ±100 for the full control effect; nearly all actives have a fitted effect of over 60% in size. Particulars: iHSKM muscle cells + IFN-b, HiBiT or CellTiter-Glo, 24 h; HiBiT; at 45.9 µM (top of the series). Summed up:
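Myoblasts (C25cl48, HLA-B HiBiT) seeded in medium without dexamethasone, IFN-b 4 ng/ml added except unstimulated columns; 1 hr later compounds pinned (12-pt 1:3, top 46 uM final). Incubated 24 hrs, lysed 10 min, luminescence measured.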

The target in assay [17] is Endonuclease 4 (Escherichia coli (strain K12)) (UniProt P0A6C1). Kind of assay: Counterscreen for APE1 Inhibitors: qHTS Validation Assay for Inhibitors of Endonuclease IV (AID 1708). Also: % is scaled to controls: 0 for no effect and ±100 for the full control effect. Summed up:
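E. coli EndoIV at 2 nM final, preincubated 15 min at room temperature with compound, then 50 nM TAMRA/BHQ-2 THF abasic-site duplex added. Buffer: 50 mM Tris-HCl pH 7.5, 50 mM NaCl, 2 mM MgCl2, 1 mM DTT, 0.01% Tween-20. Kinetic fluorescence increase, third minus first read.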

The target in assay [18] is M-phase phosphoprotein 8 (Homo sapiens) (UniProt Q99549). In words: qHTS Validation Assay for Inhibitors for MPP8 Chromodomain Interactions with Methylated Histone Tails (AID 488949).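 Also: AlphaScreen signal from MPP8 chromodomain bound to biotinylated H3K9me3 peptide; top concentration of the series differs between compounds; % is scaled to controls: 0 for no effect and ±100 for the full control effect; nearly all actives have a fitted effect of over 55% in size.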 The method, boiled down: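 Disruption of the preformed MPP8–trimethyl-H3K9 peptide complex (both 50 nM, 30 min, RT) is measured after 30 min compound exposure, using AlphaScreen proximity beads; aurintricarboxylic acid titration serves as plate control.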

The mark [19] stands for this setting: measured here: cell count channel max response.
Setting [20] is: measured here: lipid channel max response.

Sequence of DNA repair nuclease/redox regulator APEX1 (Homo sapiens) (P27695 whole entry, looked up): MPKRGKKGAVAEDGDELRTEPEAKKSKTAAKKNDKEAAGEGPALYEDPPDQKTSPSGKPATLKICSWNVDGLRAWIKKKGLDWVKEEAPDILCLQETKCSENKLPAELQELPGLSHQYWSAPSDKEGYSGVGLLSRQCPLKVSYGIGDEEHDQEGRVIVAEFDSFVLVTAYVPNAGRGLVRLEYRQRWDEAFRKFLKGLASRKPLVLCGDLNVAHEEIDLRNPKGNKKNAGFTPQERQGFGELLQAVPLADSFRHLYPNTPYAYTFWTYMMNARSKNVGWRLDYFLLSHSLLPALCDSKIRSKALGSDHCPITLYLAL
Sequence of ATP-dependent DNA helicase Q1 (Homo sapiens) (P46063 whole entry, looked up): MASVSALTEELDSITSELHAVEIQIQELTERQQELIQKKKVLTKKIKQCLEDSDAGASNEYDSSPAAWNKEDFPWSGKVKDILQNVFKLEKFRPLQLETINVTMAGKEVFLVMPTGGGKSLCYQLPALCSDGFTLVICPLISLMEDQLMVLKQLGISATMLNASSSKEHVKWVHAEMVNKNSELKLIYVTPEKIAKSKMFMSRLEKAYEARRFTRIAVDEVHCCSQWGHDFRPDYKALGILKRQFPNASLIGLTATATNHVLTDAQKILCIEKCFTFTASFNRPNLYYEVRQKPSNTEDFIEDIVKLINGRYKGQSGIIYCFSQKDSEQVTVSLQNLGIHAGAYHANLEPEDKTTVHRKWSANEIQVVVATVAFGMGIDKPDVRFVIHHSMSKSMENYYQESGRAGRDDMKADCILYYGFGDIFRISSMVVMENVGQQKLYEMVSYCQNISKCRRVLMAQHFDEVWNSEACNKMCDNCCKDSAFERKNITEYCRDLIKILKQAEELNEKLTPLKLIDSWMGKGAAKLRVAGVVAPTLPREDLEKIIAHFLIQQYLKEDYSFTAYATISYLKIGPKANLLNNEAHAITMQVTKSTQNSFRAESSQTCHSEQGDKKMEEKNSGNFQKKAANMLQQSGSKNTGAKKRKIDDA
Sequence of Thyrotropin-releasing hormone receptor (Homo sapiens) (P34981 whole entry, looked up): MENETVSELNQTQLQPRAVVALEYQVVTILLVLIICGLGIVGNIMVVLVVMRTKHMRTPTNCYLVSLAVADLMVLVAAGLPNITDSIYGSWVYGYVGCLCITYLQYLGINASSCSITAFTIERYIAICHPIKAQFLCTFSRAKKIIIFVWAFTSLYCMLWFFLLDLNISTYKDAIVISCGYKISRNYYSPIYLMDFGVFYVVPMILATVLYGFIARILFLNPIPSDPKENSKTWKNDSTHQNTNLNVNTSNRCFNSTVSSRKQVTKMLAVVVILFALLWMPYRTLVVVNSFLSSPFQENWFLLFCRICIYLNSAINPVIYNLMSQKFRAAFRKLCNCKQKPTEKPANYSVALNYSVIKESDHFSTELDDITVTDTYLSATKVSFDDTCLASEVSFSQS
Sequence of Galactokinase (Homo sapiens) (P51570 whole entry, looked up): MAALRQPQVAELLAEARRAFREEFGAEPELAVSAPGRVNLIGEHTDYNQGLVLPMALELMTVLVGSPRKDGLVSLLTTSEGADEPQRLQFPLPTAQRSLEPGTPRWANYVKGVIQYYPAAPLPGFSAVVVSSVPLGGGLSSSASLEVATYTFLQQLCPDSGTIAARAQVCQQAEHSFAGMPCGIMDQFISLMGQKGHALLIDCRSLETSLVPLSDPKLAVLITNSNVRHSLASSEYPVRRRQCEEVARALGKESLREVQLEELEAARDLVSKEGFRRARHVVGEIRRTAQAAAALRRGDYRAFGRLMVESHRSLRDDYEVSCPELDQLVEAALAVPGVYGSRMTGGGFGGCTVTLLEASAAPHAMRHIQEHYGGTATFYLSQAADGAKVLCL
Sequence of Glutathione peroxidase 1 (Homo sapiens) (P07203 whole entry, looked up): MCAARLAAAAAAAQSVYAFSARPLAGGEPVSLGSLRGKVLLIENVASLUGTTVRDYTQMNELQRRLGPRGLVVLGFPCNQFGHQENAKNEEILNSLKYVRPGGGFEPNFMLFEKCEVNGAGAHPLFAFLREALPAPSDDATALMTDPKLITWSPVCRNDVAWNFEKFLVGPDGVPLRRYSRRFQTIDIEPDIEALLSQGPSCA
Sequence of M-phase phosphoprotein 8 (Homo sapiens) (Q99549 whole entry, looked up): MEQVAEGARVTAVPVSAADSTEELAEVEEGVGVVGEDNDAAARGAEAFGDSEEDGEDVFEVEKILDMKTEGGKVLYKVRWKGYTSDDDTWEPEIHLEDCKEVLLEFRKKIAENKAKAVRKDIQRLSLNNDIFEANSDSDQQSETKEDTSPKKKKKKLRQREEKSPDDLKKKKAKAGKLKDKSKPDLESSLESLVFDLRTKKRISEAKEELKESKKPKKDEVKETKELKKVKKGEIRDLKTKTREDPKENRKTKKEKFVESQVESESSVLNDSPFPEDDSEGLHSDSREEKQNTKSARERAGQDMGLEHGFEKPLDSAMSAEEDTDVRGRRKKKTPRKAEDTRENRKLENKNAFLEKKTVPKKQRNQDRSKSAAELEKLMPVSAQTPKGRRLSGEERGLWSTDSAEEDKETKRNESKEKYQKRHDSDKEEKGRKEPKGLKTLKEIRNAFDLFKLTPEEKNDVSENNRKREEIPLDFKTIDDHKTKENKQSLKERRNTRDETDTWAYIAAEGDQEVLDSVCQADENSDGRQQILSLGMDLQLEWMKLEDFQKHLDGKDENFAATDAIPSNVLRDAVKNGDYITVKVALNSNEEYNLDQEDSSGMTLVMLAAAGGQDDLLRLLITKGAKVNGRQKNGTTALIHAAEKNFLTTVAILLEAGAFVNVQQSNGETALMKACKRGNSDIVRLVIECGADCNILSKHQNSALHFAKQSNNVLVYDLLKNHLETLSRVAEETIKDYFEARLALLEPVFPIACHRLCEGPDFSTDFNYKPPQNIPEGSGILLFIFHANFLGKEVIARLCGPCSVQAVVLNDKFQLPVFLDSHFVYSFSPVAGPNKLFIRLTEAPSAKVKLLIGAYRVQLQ

On to `Cc1ccccc1N1CCN(S(=O)(=O)C[C@]23CCC(CC2NC(=O)[C@@H](N)CCS(C)(=O)=O)C3(C)C)CC1` (stereo not given in full), for which the call in assay [1], in assay [6], in assay [10] and in assay [11] was inactive. Further, the activity change, negative = inhibition in assay [2] was 0.353% (inactive). In addition, the figures for the max response in [2] (setting [19]) and in [2] (setting [20]) were -14.5% and -10.9%, respectively. Also, the Potency result in assay [3], in [4], in assay [5], in assay [7], in assay [8] and in [12] was “inactive” in each case. Also, the activation in assay [9] is 1% (inactive).
`NC(=O)c1cccc2c(NC(CN3CCC3)c3ccc(Cl)c(C(F)(F)F)c3)ncnc12` (stereo not given): the results for the Potency in assay [13] and in assay [14] were 1.05 µM (active) and 1.32 µM (active), respectively. Also, the Potency entry in assay [12] is “inactive”. In addition, the Z-AUC in assay [15] is 0.286 (inactive); in [15] (measured here: PEO1 parental Z-AUC) it was 0.149; in assay [15] (measured here: PEO4 Z-AUC) it was 0.205. Further, the activity change, negative = inhibition in [16] is -0.923% (inactive).
In the case of `NC(=NCCC[C@H](N)C(=O)O)NO`, the outcome in assay [1], in assay [17], in [6], in [10] and in assay [11] was inactive. For the same compound, the Potency result in [3], in assay [4], in assay [5], in assay [7], in assay [8] and in assay [18] was “inactive” in each case. Further, the activation in assay [9] is 0.812% (inactive).
Consider `N.N.N.N.N.N.N.N.N.N.N.N.N.N.O.O.[Cl-].[Cl-].[Cl-].[Cl-].[Cl-].[Cl-].[Ru].[Ru].[Ru]`, for which the outcome in assay [1], in assay [6], in assay [10] and in assay [11] was inactive. In assay [2], the activity change, negative = inhibition was 3.46% (inactive). Moreover, the figures for the max response in assay [2] (setting [19]) and in assay [2] (setting [20]) were 40.4% and 45.1%, respectively. The Potency was 35.5 µM (active) in assay [3], 20 µM (active) in [4] and 4.47 µM (active) in assay [5]. Also, the Potency entry in assay [7] and in [8] was “inactive” in each case. Further, the activation in [9] is 1.06% (inactive).
With `CN1C2CC(OC(=O)C(CO)c3ccccc3)CC1C1OC12` (stereo not given), the call in [1], in [6], in [10] and in assay [11] was inactive. Also, the Potency entry in [3], in [4], in assay [5], in assay [7] and in assay [8] was “inactive” throughout.
Regarding `Nc1nc(Nc2ccccc2)nc2c1ncn2[C@@H]1O[C@H](CO)[C@H](O)[C@H]1O`, the compound was classed as inactive in assay [1], in assay [17], in [6], in assay [10] and in assay [11]. Also, the activity change, negative = inhibition in [2] is -0.104% (inactive). Moreover, the max response in assay [2] (setting [19]) is -25.4%; in assay [2] (setting [20]), -24.2%. Moreover, the Potency result in assay [3], in assay [4], in assay [5], in assay [7], in assay [8] and in assay [18] was “inactive” each time. In addition, the activation in [9] is 0.938% (inactive).
